# Hits are enriched below; roughly 3.5% of the tested compounds scored in any of these assays.
# TEAD-YAP inh – TEAD-YAP interaction inhibition; inhibition, % at 9.12 µM; HEK-TIYL cells, TEAD-Gal4/YAP UAS-luciferase luminescence; 1.4% of 640,000 active; in the data active = inhibition above about 32%;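 also: 0% = median of test compound wells and 100% = reference inhibitor wells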
# FBW7 act – activators of human E3 ligase FBW7 | Q969H0 | AlphaScreen FBW7–phospho-cyclin E peptide binding, activator screen | normalized activity (activation), % at 26.1 µM | 0.13% of 650,000 active; in the data active = normalized activity above about 1.9%;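 also: purified mutant Fbw7 with reduced substrate affinity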
# Target sequence (Q969H0 whole entry, looked up): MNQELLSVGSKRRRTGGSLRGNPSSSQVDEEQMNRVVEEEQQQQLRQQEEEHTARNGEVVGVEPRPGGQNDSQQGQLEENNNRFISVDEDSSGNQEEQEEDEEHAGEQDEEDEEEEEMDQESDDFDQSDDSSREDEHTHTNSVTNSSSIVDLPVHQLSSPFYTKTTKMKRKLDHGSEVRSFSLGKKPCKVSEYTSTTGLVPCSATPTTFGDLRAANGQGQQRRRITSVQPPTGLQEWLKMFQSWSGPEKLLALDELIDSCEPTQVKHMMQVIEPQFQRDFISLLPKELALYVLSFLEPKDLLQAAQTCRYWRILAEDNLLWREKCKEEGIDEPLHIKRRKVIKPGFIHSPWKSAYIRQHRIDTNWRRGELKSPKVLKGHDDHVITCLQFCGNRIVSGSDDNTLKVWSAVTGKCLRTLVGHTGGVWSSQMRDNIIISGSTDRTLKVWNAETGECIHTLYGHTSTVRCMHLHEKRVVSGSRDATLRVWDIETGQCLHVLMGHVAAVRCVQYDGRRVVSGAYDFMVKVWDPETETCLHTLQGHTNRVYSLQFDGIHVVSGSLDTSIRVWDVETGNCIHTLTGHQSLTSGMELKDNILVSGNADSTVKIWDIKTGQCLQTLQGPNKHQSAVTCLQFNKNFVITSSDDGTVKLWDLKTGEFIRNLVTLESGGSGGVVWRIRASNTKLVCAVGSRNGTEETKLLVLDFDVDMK
# GPR151 ag – activators of human GPR151. Q8TDV0. PathHunter beta-arrestin GPR151 cells, luminescence. activation, % at 11.2 µM. 1% of 650,000 active; in the data active = activation above about 4.9%;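 also: 0% = median of compound wells and 100% = cells with positive control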
# MITF inh – inhibitors of human MITF | AID 1259374 | O75030 | AlphaScreen MITF homodimerization, bead proximity signal | inhibition, % at 2.6 µM | 0.91% of 650,000 active; in the data active = inhibition above about 50%;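 also: 0% = vehicle wells with protein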
# Numbers without * were called inactive.
SMILES,TEAD-YAP inh,FBW7 act,GPR151 ag,MITF inh
CCOc1ccc(/C=C2\C(=O)N(CCCOC)C(C)=C2C(=O)OC)cc1,2.9,-0.3,1.2,-2.6
O=C(O)c1cccc(NC(=S)N/N=C/c2cc(Cl)ccc2O)c1,-11.6,-0.9,-1.8,90.8*
CN1CCN(C(c2ccc(N(C)C)cc2)c2nnnn2C2CCCC2)CC1 (stereo unspecified),51.2*,0.0,-0.7,5.2
NC(=O)c1ccccc1Nc1cc(NC(=O)Cc2ccc(F)cc2)ncc1Cl,81.4*,-0.4,0.8,7.9
COc1ccc(Cl)cc1NC(=S)N(Cc1cccs1)C1CCCCC1,2.9,0.3,-1.6,0.6
COc1cc(Nc2cc(Nc3ccccn3)nc(N)n2)cc(OC)c1OC,44.4*,0.0,1.0,-9.2
COc1cc(Nc2nc(-c3ccc(C(N)=O)cc3)nc3c2ncn3-c2ccccc2)cc(OC)c1OC,15.0,0.1,0.7,-7.6
Cc1cccc(-n2c(SCC(=O)N3CC(C)CC(C)C3)nc3n[nH]c(C)c3c2=N)c1 (stereo unspecified),3.0,-0.2,1.2,-1.8
Cc1cc(NCCCN(C)C)n2c(nc3ccccc32)c1C#N,50.4*,0.1,-1.2,14.0
Cc1ccc(NC(=O)N2CCOCC2)cc1,-2.9,-0.2,-0.8,-10.7
Cc1nnc(NC(=O)Cn2c3c(c4ccccc42)CCC3)s1,-5.9,0.2,3.0,18.4
Cc1ccc2nc(-c3ccc(N)cc3)oc2c1,66.3*,-0.3,-5.7,4.2
CSc1nnc(-c2cnn(-c3ccccc3)c2-n2cccc2)n1C,-12.2,-0.2,-2.5,-1.1
O=C(N(c1cccc(C(F)(F)F)c1)C1C=CS(=O)(=O)C1)C(Cl)(Cl)Cl (stereo unspecified),52.9*,-0.1,-1.0,-3.4
Cc1ccc(-c2cccc3cnc(Nc4ccc(C(=O)N5CCN(C)CC5)cc4)nc23)cn1,55.0*,0.0,-1.0,35.2
COc1cc(Nc2nc(NC3CC3)c3ncn(-c4ccsc4)c3n2)cc(OC)c1OC,34.1*,-0.3,2.4,2.2
O=C(c1ccc(S(=O)(=O)c2ccc(Br)cc2)c([N+](=O)[O-])c1)N1CCCCCC1,34.9*,0.1,0.7,14.9
C=CCNCCC1CCC(=O)N1CCc1ccc(F)cc1 (stereo unspecified),2.1,-0.1,-0.6,-7.6
O=C(Cn1ccc(=NCc2ccccc2)cc1)c1cccc([N+](=O)[O-])c1,32.9*,0.0,0.0,-32.2
COCc1cc(C)nc2sc3c(=O)n(-c4ccc(C)cc4C)nnc3c12,5.4,0.1,1.1,16.2
CC(C)c1ccc(NC(=O)CSc2nc3[nH]ncc3c(=O)n2-c2ccccc2)cc1,38.7*,-0.1,4.4,2.8
COc1ccc(OC)c(NC(=O)c2cccnc2SC)c1,10.7,0.2,-1.0,5.0
O=C(NCC1(c2ccccc2)CCOCC1)c1ccccc1C(=O)c1ccccc1,8.8,0.1,-0.1,18.8
COCc1cc(CN2CCCCC2)c(O)c2ncccc12,75.5*,-1.0,0.6,98.1*
CCCOC(=O)COc1ccc2c(c1)O/C(=C\c1ccc(OC)cc1)C2=O,-1.1,0.2,-0.2,5.1
SMILES,TEAD-YAP inh,FBW7 act,GPR151 ag,MITF inh
COc1cc(NS(=O)(=O)c2ccc(-c3cc(C)no3)cc2)cc(OC)c1OC,60.5*,1.0,1.6,13.8
OCCNc1nc(Nc2ccncc2)nc2c1ncn2-c1ccsc1,60.1*,0.0,1.8,12.6
COc1ccc(OC)c(/C=C2/C(=O)ON=C2C)c1,-4.3,-0.1,-0.2,45.5
Nc1ccc(C(=O)OCc2nc3cc4ccccc4cc3[nH]2)cc1,48.2*,0.4,-1.5,-2.1
O=C(Nc1ccc(-c2ccccc2)cc1)c1ccc(F)cc1,-22.0,0.1,1.4,-20.5
COc1ccc(NC(=O)N2CCC(CN3CCOCC3)CC2)c(OC)c1,-1.5,0.3,3.8,9.0
COCCNc1ncnc2scc(-c3ccccc3)c12,36.2*,-0.1,1.2,-9.2
Cc1nc(C)n(-c2ccc(Nc3nccc(N(CCO)Cc4ccccc4)n3)cc2)n1,51.5*,-0.1,0.7,-6.0
c1ccc(-c2nc(NC3CC3)c3ncn(-c4ccccc4)c3n2)cc1,4.8,-0.2,-2.5,-2.4
Cc1cccc(NC(=O)c2cccc(OCc3ccccc3)c2)n1,6.5,-0.1,-5.7,9.8
Cn1cnc([N+](=O)[O-])c1S(=O)CC#N (stereo unspecified),55.5*,0.2,-0.3,14.4
Cn1c(SCC(=O)Nc2ccc(F)cc2)nnc1-c1ccc(N)cc1,0.8,-0.2,2.2,-1.5
COc1ccc(-c2cc(NCc3cccc(C(F)(F)F)c3)nc(N)n2)cn1,46.3*,-0.1,3.8,0.7
COc1ccc(-c2nc(NCc3nc4ccccc4[nH]3)c3[nH]cnc3n2)cn1,-3.4,-0.1,-1.2,7.1
COC(=O)c1ccc(NC(=O)c2cc(OC(C)=O)cc(OC(C)=O)c2)cc1,45.3*,-0.1,0.8,2.3
CCOC(=O)c1[nH]c(C)c(C(=O)N2CC(C)CC(C)C2)c1C (stereo unspecified),43.5*,-0.1,-1.3,-2.0
O=C(NNC(=O)c1nn(-c2ccc(Cl)cc2)cc1O)c1ccccc1F,15.5,-0.4,0.6,28.1
O=C(CN1CC(=O)N2CCCC2C1=O)NCc1ccccc1 (stereo unspecified),4.8,0.2,-2.0,11.8
CC1CN(C2CCN(Cc3cc(Br)ccc3O)CC2)CC(C)O1 (stereo unspecified),9.9,0.0,-0.5,70.5*
O=C(Nc1ccc(N2CCCCC2)cc1)c1ccc(Cl)c([N+](=O)[O-])c1,42.8*,-0.2,-0.6,6.3
Cc1cc(C(=O)NCCc2ccc(Cl)cc2)cs1,-10.3,0.0,1.6,3.1
OCc1cn(-c2ccccc2)nc1-c1ccc2c(c1)OCCO2,-82.1,0.2,-1.8,-6.9
c1ccc(CCNc2ccc3ncc(-c4cccs4)n3n2)nc1,80.2*,0.2,0.4,-4.3
CC1(Cc2ccccc2)C(=O)Nc2ccc(-c3cccnc3)cc21 (stereo unspecified),18.1,0.0,0.1,8.2
CN(C)c1ccc(-c2cnc3ccc(NCc4ccccn4)nn23)cc1,9.4,0.0,1.0,-1.8
SMILES,TEAD-YAP inh,FBW7 act,GPR151 ag,MITF inh
COc1cc2nc(Cl)nc(NCCOc3ccccc3)c2cc1OC,6.5,0.0,-1.8,5.3
COc1ccc(C(=O)Nc2sc3c(c2C(=O)O)CC(C)(C)OC3)cc1OC,40.1*,-0.1,0.1,-18.2
O=C(O)c1ccc2oc(-c3ccccc3)nc2c1,54.6*,-0.1,-9.3,4.2
N#CC1=C(N)Oc2cc(N)ccc2C1c1cccc(Br)c1 (stereo unspecified),55.1*,0.0,1.1,11.7
CCN(CC)S(=O)(=O)c1cccc(C(=O)OCc2nnc(-c3ccccc3)o2)c1,-8.4,0.0,-1.2,-1.0
CC1CCN(C(=O)CN2C(=O)NC(Cc3ccccc3)(Cc3ccccc3)C2=O)CC1,5.9,0.0,-2.3,3.7
CCCCNC(=O)/C(=C\c1cccc([N+](=O)[O-])c1)NC(=O)c1ccc(C)cc1,-12.0,-0.1,-0.3,-2.2
Cc1cc[n+]2cc(C)n(Cc3cccc(F)c3)c2c1,40.8*,1.0,-0.3,9.4
